# Among all 53,000 sequences or so, about 3,700 (7%) were called active.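 Rule for the calls: active = gene knockdowns whose robust z-score for IL-1 alpha signal is at least 2 or at most -2, so actives lie on both sides; inactive = the rest.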 Shown is part of a subset that was picked to be rich in actives.
# Assay: Components of the Cytosolic LPS Sensing Pathway: Gene Identification via Genome-wide siRNA Screen;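 note: robust z of the log signal after scaling to non-targeting control siRNA wells of the plate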
# Settings: RAW264.7 macrophages, IL-1a HTRF, actives lie on both sides, screened at 100 nM (by protocol), cells primed 5 h with Pam3CSK4 first
# In short: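 Read-out: IL-1a HTRF on supernatant, divided by plate negative-control median ×100, log-transformed and converted to robust z-score. Cells were RAW264.7 given 100 nM siRNA, Pam3CSK4-primed 5 hours, then LipidA-transfected 24 hour.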
row,Sequence,z-score
1,GGAUUUACCUUACAAAAGUTT against Aff2,0.578 (inactive)
2,GGCUCUUCUUAUGCACCCUTT against Pdyn,-0.543 (inactive)
3,GGAAAUCUCAGAAAUCAAATT against Pmf1,-1.15 (inactive)
4,GCUUCAGUAUUUAUUUGCUTT against Usp28,2.27 (active)
5,GGGAGAACAGUGUUCAGAGTT against Bhlha15,-0.151 (inactive)
6,CCCACCUUAUGGGACAAAATT against Hlf,2.05 (active)
7,GCUCGAAUGUGUAAAGACGTT against Csnk1e,0.982 (inactive)
8,GGAGAAGGAGAUGUCCAAUTT against Guca2b,0.777 (inactive)
9,GGACAUCAUGGACCUGAAGTT against Bmerb1,-0.582 (inactive)
10,CCACCAUUCGGCUCUUUUGTT against Nupl2,-0.822 (inactive)
11,CCAUGUAUGCCUCAACAUATT against Ltf,0.517 (inactive)
12,GCGAAGAGUCAAAUCCAUCTT against Dock8,-1.93 (inactive)
13,GGAAAAAUUUAGACAGCACTT against Csrp2,0.132 (inactive)
14,GCACCAAAAUACACGAAAGTT against Ptpdc1,-1.11 (inactive)
15,GGUUCUGUAAAUUCAACUATT against Zfp593,0.706 (inactive)
16,GGAGCAUUCUCCAUCUAGCTT against Dennd2d,-1.41 (inactive)
17,GCAACAAUGAGAGACCACATT against Htr5a,3.27 (active)
18,CCGAAAAUGAGAUAAAGUCTT against Polr2k,-1.88 (inactive)
19,GGACGCGGGAAAAAUGUUCTT against Hnrnpab,1.37 (inactive)
20,GGUUUGCAUAUCUCACCCUTT against Sirt6,-2.38 (active)
21,GGUCGUCUUUUAAGAGUUUTT against Ccdc71l,3.03 (active)
22,CCUUUUCAAGCUAACAACATT against Gba2,-0.0808 (inactive)
23,GGCUCUAAAACUGUCAGACTT against Scp2d1,2.25 (active)

row,Sequence,z-score
1,GUUACUUUGAUGUUGUCUATT against Pdgfrl,0.817 (inactive)
2,GGAAGAAAACACCAUUUUUTT against Irf6,3.12 (active)
3,GGCUGCCUAACUGAUAACATT against Inpp4b,0.24 (inactive)
4,GCGACAUCACAAGAAUCGATT against Fancd2,-0.979 (inactive)
5,CCUUUGCCUUCAGUUUUAUTT against Pramel20,0.864 (inactive)
6,GCCUUAGGGAGUGUUAAAATT against Spink8,-0.304 (inactive)
7,GGAGAUCUCAGAGAGUGAGTT against Atn1,-2.52 (active)
8,GGAAUUCAAUGACGUGUACTT against Mapk14,0.493 (inactive)
9,GGUGUCUGGUUCAUAAAGGTT against Lcn4,-0.344 (inactive)
10,CCAUUGGUUUUGAGGAUAUTT against Pomp,-1.18 (inactive)
11,GGCCAUCAGAGCUACACUUTT against Gpa33,0.806 (inactive)
12,CGUUUCUCAGCAAACUUACTT against Il17a,0.669 (inactive)
13,CGAAGAGAUCAGUAAUAUGTT against Kif21a,0.31 (inactive)
14,GGUACAAGAUAUUGUGAAATT against Fgd3,0.0612 (inactive)
15,CCAAUGAUUUCCUGCUAAATT against Lst1,3.21 (active)
16,GCUCUACAGUAGAACAAACTT against Efcab5,1.18 (inactive)
17,GGUAGCAAAUCCAACAAGATT against Slamf1,0.226 (inactive)
18,GGACCAAAUCCUCUGAUUCTT against Bud13,2.74 (active)
19,GGCCAUGCCUUUGUAUGCUTT against Tbc1d25,-0.155 (inactive)
20,CGAGAUGGGAGAUUGAAAUTT against Ms4a8a,0.47 (inactive)
21,GGCAUCCAAUCCUGUGGAGTT against Bcl11a,-0.62 (inactive)
22,CCUACUACUUCGUUAUCCGTT against Chrna2,0.447 (inactive)
23,GGUUCUGCCAUGGAGGAAUTT against Svs5,0.0746 (inactive)

row,Sequence,z-score
1,CGGCACUAGGAAGCUUUUATT against Inpp5a,-0.185 (inactive)
2,GGAACCAUGGACCUUAAUUTT against Rbm4,0.291 (inactive)
3,GCCUUGGAUAAACCAGACGTT against Mfsd4a,-2.38 (active)
4,GGAUAAUUUUGGAAGCAGATT against Rheb,-0.299 (inactive)
5,GCCUAAACCUGAGUUAUAATT against Lrig1,2.34 (active)
6,GCAAACUAUUUGUCUGGUGTT against Ripk1,0.7 (inactive)
7,GCUAUCGUGAUAAUCUGGATT against Gxylt2,-0.113 (inactive)
8,GGCAGUAAGAACUACUAAATT against Ric1,2.65 (active)
9,GGACACAAGUUUUCAGAUCTT against Elmod2,3.02 (active)
10,GGAGUAUGAUAAUGAACCATT against Areg,-0.0698 (inactive)
11,GCCUGGCUAGAAAUGUGGUTT against Fpr3,3.19 (active)
12,GGGAUAUGUGAAGCCUCAGTT against Mospd3,-1.21 (inactive)
13,CCAACUUCAAAACUAUCGUTT against Trp53bp1,2.19 (active)
14,GCCGGAUGAAGGACUUUACTT against Dcc,-1.98 (inactive)
15,GGCGAGUUCCAGAUUCUUCTT against Car3,1.69 (inactive)
16,GGAUAAAGUCACCUUCAUCTT against Itgam,1.86 (inactive)
17,GCACUGUGAGUGGAUACUUTT against Slc5a3,0.13 (inactive)
18,CGAGAAUUCCUUGCUCUAATT against Mgat4a,0.194 (inactive)
19,GGACUCUUUUUGUUCUUUGTT against Vgll2,-1.22 (inactive)
20,GCAUCUCAGCUCUGAUUUATT against Fgfbp3,0.758 (inactive)
21,CGAUUGACUUAAGAUUCAGTT against Hlf,-0.612 (inactive)
22,GGAUUUUAAACCUUAAGGUTT against Ssty1,0.49 (inactive)
23,CCUGGAUACCUUCAACUAUTT against Galnt14,-0.209 (inactive)

# Reference: PubChem BioAssay AID1508600 (Functional Genomics Laboratory (NCATS/FGL), 2020)
